The text below walks through data of PubChem BioAssay (NCI).

This is part of a sample that, as a whole, favours compounds with a hit. Of some 83,000 tested, about 20% had one in any assay.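 Percent growth is the endpoint: 0 to 100 indicates growth inhibition (40 means 60% inhibition), 0 means no net growth, and negative values indicate cell death.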 The source made the active and inactive calls.

This test has as its system MDA-MB-435 melanoma. In words: NCI-60 one-dose screen, 48 h (100 = growth as untreated, 0 = no growth, -100 = all killed). As to conditions: 10 µM unless noted. The procedure:
Growth inhibition of the MDA-MB-435 human Melanoma tumor cell line is measured as a screen for anti-cancer activity. Cells are grown in 96 well plates and exposed to the test compound for 48 hours. Compounds are tested at a single concentration, which is 10^-5 M for most compounds. The reported endpoint is percent growth (GI% or GIPRCNT), where numbers from 0 - 100% represent growth inhibition, and numbers from -100% - 0 represent cell death. For example, a value of 40 represents 60% growth inhibition. A value of 0 means no net growth occurred over the course of the experiment. A value of -40 indicates 40% of cells at the beginning of the experiment died by the end of the experiment. A value of -100 means all cells are dead at the end of the experiment.
NCI-60 Human Tumor Cell Lines Screen was performed using the standard one-dose NCI protocol, which is described in more detail at https://dtp.cancer.gov/discovery_development/nci-60/default.htm.
Compounds with GIPRCNT values below 10 were considered active. Activity score was based on GIPRCNT using the following formula: […]
Score is 0 for GIPRCNT values of 100 or above, 50 for GIPRCNT values of 0, and 100 for GIPRCNT values of -100.
Regarding `COc1ccc(C(O)c2cc3c(N)c(C(=O)Nc4cccc(Cl)c4)sc3nc2C)cc1` (stereo not given), the growth was 0.877% (active).

Consider `CCOC(=O)C/C(=N\Nc1cc(=O)[nH]c2ccc(Cl)cc12)C(=O)OCC`, for which the growth is 102% (inactive).

`CCCCCCCCn1ccc2cc(NC(=O)Cn3cc(CN4CCOCC4)nn3)ccc21`: the growth was 99.7% (inactive).

On to `COc1ccc(/C=C/C(=O)c2cc3c(N)c(C(=O)Nc4ccccc4C)sc3nc2C)cc1`, for which the growth was -39.6% (active). As for `CCOC(=O)Cn1c(=O)c2c3ccccc3n(C)c2n2nnc(-c3ccccc3)c12`, the figure is 99.1% (inactive). For the compound `CC(C)=CC(=O)N[C@@H]1CC2CCC3C(CC[C@@]4(C)C3CC[C@@H]4C(C)N(C)C)[C@@]2(C)C[C@@H]1O` (stereo not given in full), the growth is 12.6% (inactive). Next, `COCC[C@H]1CCC/C=C/[C@@H]2C[C@H](O)C[C@H]2[C@H](O)/C=C/C(=O)O1`: 9.56% (active). `CCOC(=O)C1CCN(c2ccc(N3C[C@@H](CNCc4ccc(C(=N)N)cc4)OC3=O)cc2)CC1`: the growth is 104% (inactive). Next, `O=C(NCc1ccccc1O)c1cccc2ccccc12`: 76.9% (inactive); `Cc1nn(-c2ccccc2)c(/N=C/N(C)C)c1/C=C/C(=O)c1ccc(Cl)cc1`: 98.4% (inactive).

In the case of `O=C(N/N=C/c1ccc(Cl)cc1Cl)c1ccc2nc(-c3ccc(Cl)cc3)[nH]c2c1`, the growth was 38.8% (inactive).

Take `Cn1c(=O)c2c(nc(NC3=NS(=O)(=O)c4ccccc43)n2Cc2ccccc2)n(C)c1=O`: the growth is 101% (inactive). As for `Cc1nn(-c2ccccc2)c(N2CCCCC2)c1/C=N/NC(=O)Cn1c(=O)sc2ccccc21`, the figure is 87.9% (inactive); as for `CC1(C)CC2=C3C=C[C@@H]4[C@@]5(C)CC[C@H](O)C(C)(C)[C@@H]5CC[C@@]4(C)[C@]3(C)CC[C@@]2(C(=O)O)CC1=O`, 39.4% (inactive). Consider `CC12CCC(/C(=C/NNc3ccc([N+](=O)[O-])cc3[N+](=O)[O-])C1=O)C2(C)C` (stereo not given), for which the growth is 70.5% (inactive). As for `C#Cc1cccc(Oc2ccc(NC(=O)CCl)cc2)c1`, the figure is 31.7% [8.25 µM] (inactive). As for `O=C1/C(=C/c2ccc(C(F)(F)F)cc2)COc2ccc(O)c(O)c21`, the growth was -5.38% (active). As for `COc1cc(C(=O)/C=C/c2ccc(N3CCN(C)CC3)cc2)cc(OC)c1OC`, the figure is 95.5% (inactive); as for `COc1cc(C2C3=C(COC3=O)N(CCO)c3cc4c(cc32)OCCO4)cc(OC)c1OC` (stereo not given), -32.8% (active); as for `CCOC(=O)c1c(NC(=O)CSc2n[nH]c3nc4ccccc4n23)sc(CC)c1C`, 103% (inactive). For the compound `O=C(Cn1nnc2ccccc21)Nc1ccc(-c2nc3ccccc3s2)cc1`, the growth is 95.9% (inactive).

Regarding `C/C(=C(/c1ccc(Cl)cc1)c1ccc(OCCCN(C)C)cc1)c1ccc(Cl)cc1`, the growth is 92.6% (inactive).

Take `O=C(Nc1cccc(NC(=O)C2CCCCC2)c1)c1ccccn1`: the growth is 102% (inactive).

In the case of `CCCCCCOC(=O)CC1=C(C)/C(=C/c2[nH]c(-c3ccc[nH]3)cc2OC)N=C1C`, the growth is -82.4% (active). Regarding `CN(C)c1ccc(/C=C2/C=C(c3ccccc3)OC2=O)cc1`, the growth was 21.7% (inactive).

Consider `N#C/C(=C\c1ccc(Cl)cc1Cl)C(=O)Nc1ncc(Cc2ccc(Cl)c(Cl)c2)s1`, for which the growth was 60.8% (inactive). On to `CC1COCC(C)N1C1=C(Cl)C(=O)c2ccccc2C1=O` (stereo not given), for which the growth was 29.6% (inactive). As for `COc1ccc(/C(C)=C(\c2ccc(OCCN3CCCCCC3)cc2)c2ccc(OC(=O)c3ccccc3)cc2)cc1`, the figure is 63% (inactive).

Consider `COc1ccccc1NC(=O)c1ccc(/C=C/C(=O)c2nccn2C)cc1`, for which the growth was -75.7% (active).

For the compound `O=C(c1ccc(F)c(Cl)c1)N1c2ccccc2Sc2ccccc21`, the growth is 8.14% (active).

Regarding `C=CC(=O)N1CCN(c2ccc3cccc(NC(=O)c4cnc(C)cn4)c3n2)CC1`, the growth is 33.1% (inactive). Next, `COc1ccc(NC(=O)c2sc3nc(C)c(C(O)c4ccccc4)cc3c2N)cc1` (stereo not given): -27.8% (active). As for `CCCCC(=O)Nc1ncc(Cc2ccccc2Cl)s1`, the figure is -31.8% (active); as for `COC(=O)c1ccc2c(c1)c1c(C)c3ccncc3c(C)c1n2C`, 28.3% (inactive).

Regarding `C/C(=N\Nc1nc(C)cs1)c1cc2ccccc2o1`, the growth was 105% (inactive). Turning to `COc1ccc2cc(Cn3cc[n+](Cc4ccc5ccccc5c4)c3)ccc2c1`, the growth is 7% (active).

Regarding `C[N+](C)(C/C=C/c1ccccc1)Cc1ccccc1`, the growth is 101% (inactive).

`COC(=O)c1c2c(c(C)[n+]([O-])c1C)C(=O)C=CC2=O`: the growth was -61.4% (active). As for `COc1ccc(Nc2ncccc2NC(=O)c2cn(Cc3cccc(Oc4ccccc4)c3)nn2)cc1OC`, the growth is 4.74% (active).

Take `COc1cc(-c2nc(NC(C)=O)sc2-c2ccnc(NCCNS(=O)(=O)c3ccccc3)n2)ccc1Cl`: the growth was -62.3% (active).
